# Compound activity deposited in PubChem BioAssay by several laboratories.
# FXIa inh mix: FXIa protease inhibitors in compound pools, primary screen, biochemical, 10-compound mixtures. Coagulation factor XI (Homo sapiens), P03951. purified FXIa, fluorogenic substrate, pooled mixtures. inhibition, % at 5 µM. actives 0.19% (n = 62,000). AID 680, 2007;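 note: each value is inhibition by a whole ten-compound pool holding the compound; 0% = enzyme with no mixture and 100% = wells lacking enzyme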
# FXIIa mix inh: human factor XIIa inhibitors, primary screen, biochemical, pooled compound mixtures, fluorogenic substrate. actives 0.2% (n = 62,000). purified FXIIa. inhibition, % at 5 µM. Coagulation factor XII (Homo sapiens), P00748;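 note: 0% = enzyme without compound and 100% = no enzyme blank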
# TNAP act mid DEA: human TNAP enzyme activators, primary screen, biochemical, luminescent, intermediate phosphate acceptor level; 64,000 tested, under 10 active; activation factor at 20 µM; purified TNAP, CDP-star luminescence, 100 mM DEA, 30 min; hits give high values; scale: 0 levamisole-inhibited, 1 vehicle-only enzyme; Alkaline phosphatase, tissue-nonspecific isozyme (Homo sapiens), P05186;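 active = activation factor of at least 2 at 20 µM, relative to controls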
# Calb biofilm kill: clotrimazole potentiators killing Candida biofilms, primary screen, with clotrimazole, Alamar Blue. inhibition, % at 6 µM. actives 0.14% (n = 85,000). C. albicans biofilm + clotrimazole;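 active = inhibition above 20%; inactive = inhibition below 20%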;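 note: preformed 24 hr biofilms exposed to compound for 48 hr; 0% = biofilm without compound and 100% = blank killed by clotrimazole plus chlorhexidine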
# D1 mod: D1 CRE-luciferase signal change, two-sided – cell-based, HEK293 D1, dopamine EC30, D1 allosteric modulator project, primary screen; B-score at 10 µM; actives 5.9% (n = 58,000); D(1A) dopamine receptor (Homo sapiens), P21728; dopamine EC30 potentiation; actives deviate in either direction; AID 641, 2007;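 active = luminescence count or its row- and column-corrected plate score outside the 99.7% band of the plate's sample wells, on either side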
# HePTP inh: inhibitors of human HePTP phosphatase, primary screen, biochemical, absorbance, leukemia target; Tyrosine-protein phosphatase non-receptor type 7 (Homo sapiens), P35236; recombinant HePTP phosphatase activity, OD absorbance; inhibition, % at 20 µM; actives 0.64% (n = 110,000); AID 521, 2006; in the data active = inhibition above about 50%;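 note: plate controls were vehicle for no effect and reference inhibitor for full effect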
# Target sequence (P35236 whole entry, looked up): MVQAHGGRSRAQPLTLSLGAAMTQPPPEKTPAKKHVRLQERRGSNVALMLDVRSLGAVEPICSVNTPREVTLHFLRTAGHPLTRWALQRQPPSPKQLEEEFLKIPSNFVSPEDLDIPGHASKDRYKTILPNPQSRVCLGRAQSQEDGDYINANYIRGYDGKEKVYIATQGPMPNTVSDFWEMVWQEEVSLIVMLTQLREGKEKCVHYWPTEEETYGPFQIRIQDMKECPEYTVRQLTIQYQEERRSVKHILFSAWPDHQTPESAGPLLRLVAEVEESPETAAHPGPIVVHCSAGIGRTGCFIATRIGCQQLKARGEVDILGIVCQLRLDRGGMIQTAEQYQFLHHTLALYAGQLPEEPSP
# An asterisk follows results filed as active; . = not tested or not shown. This excerpt belongs to a sample that is enriched for hits. Cut-off read from the data, not from the text of the source, unless noted: active = inhibition above about 20% (passing the limit was not always enough); inactive = the rest.
SMILES,FXIa inh mix,FXIIa mix inh,TNAP act mid DEA,Calb biofilm kill,D1 mod,HePTP inh
Nc1nc(-c2ccccc2)cn1/N=C/c1ccc(Cl)cc1Cl,.,.,.,.,.,-23
CN(C)S(=O)(=O)Nc1ccc2c(c1)OCO2,24*,1,1,0,-0.016,10
c1cnc(Nc2nc(-c3cccs3)cs2)nc1,.,.,.,.,.,102*
CCOc1ccc2nc(NC(=O)c3ccccc3C(=O)O)sc2c1,.,.,.,.,.,2
COc1cc(N2CCCCC2)ccc1[N+](=O)[O-],.,.,.,.,.,5
CCOc1cc(/C=C2\SC(N3CCN(C4=NC(=O)/C(=C\c5ccc(O)c(OCC)c5)S4)CC3)=NC2=O)ccc1O,.,.,.,.,.,7
O=C(Nc1ccc2oc(-c3ccccc3)nc2c1)c1ccc(-c2ccc([N+](=O)[O-])cc2)o1,.,.,.,.,.,101*
CC(C)Oc1ccc(C(=O)Nc2nc3ccccc3s2)cc1,.,.,.,.,.,96*
NC(=O)c1ccc(NC(=O)c2cc3ccccc3cc2O)cc1,.,.,.,.,.,29
COc1ccccc1N(CC(=O)NC(C)(C)C)S(=O)(=O)c1ccccc1,.,.,.,.,.,106*
O=c1c2c(nc3cc(-c4ccco4)[nH]n13)CCS2,.,.,.,.,.,100*
Cc1cc(C)cc(Nc2ncc3c(n2)CCCC3=O)c1,9,1,1,1,-5*,11
Cc1cccc(-c2nnc(-c3ccco3)o2)c1,.,.,.,.,.,3
CCN(CC)c1ccc(Nc2nc(N3CCOCC3)c3ccccc3n2)cc1,.,.,.,4,.,.
CCOC(=O)c1c(NC(=O)c2cc(OCC)c(OCC)c(OCC)c2)sc(C)c1C,.,.,.,.,.,10
CC(=O)NS(=O)(=O)c1ccc(NC(=O)/C=C/c2ccc(F)cc2)cc1,.,.,.,.,.,74*
COc1ccc(C2CC(c3ccc(Cl)cc3Cl)n3nc(N)nc3N2)cc1 (stereo unspecified),4,2,0.8,6,1.2,8
O=c1c2ccccc2c(=O)c2c1c(O)cc1sc3ccccc3[nH]c12,.,.,.,.,.,-18
FC(F)(F)c1ccc2nnc(-c3cc(Br)ccc3OCc3ccccc3)n2c1,.,.,.,.,.,55*
COc1ccc(C(=O)NCCSc2ccccn2)cc1,5,8,0.9,7,-5.3*,7
Cc1cccc(NCCCC(=O)N/N=C/c2ccco2)c1,.,.,.,.,.,-12
CCOC(=O)/C=C(\C)Nc1cc(C)nn1-c1ccccc1,5,-19,0.9,5,-4.8*,-8
O=C(COC(=O)C1CCCN1C(=O)Oc1ccccc1)c1ccccc1 (stereo unspecified),.,.,.,.,.,-10
Fc1ccc(-c2nc3nc4ccccc4nc3n2Cc2ccco2)cc1,1,8,0.9,-7,0.32,5
CCC1CCc2c(sc(NC(=O)c3cccs3)c2C(N)=O)C1 (stereo unspecified),.,.,.,.,.,-10
SMILES,FXIa inh mix,FXIIa mix inh,TNAP act mid DEA,Calb biofilm kill,D1 mod,HePTP inh
CCCCOc1ccc(NC(=O)c2cccc(C(F)(F)F)c2)cc1,.,.,.,.,.,9
Clc1ccc(-c2nc(-c3ccccn3)no2)cc1Cl,4,1,0.9,6,-5.5*,4
Cc1ccc(S(=O)(=O)Cc2ccc(C(=O)NCCCN3CCCC3=O)o2)cc1,0,-16,0.9,3,-3.3*,-4
O=C(O)c1cc(-c2ccc(/C=C3/Sc4ccccc4C3=O)o2)ccc1O,.,.,.,.,.,102*
Cc1ccc(S(=O)(=O)Nc2nc3ccccc3nc2NCc2ccco2)cc1,2,12,0.8,-6,1.6,4
COc1ccc(NC(=O)c2ccccc2Cl)cc1Cl,.,.,.,.,.,-2
O=C(CSc1nc2ccccc2o1)Nc1nc2c(s1)CCCC2,-1,1,0.9,3,-2.4*,9
Clc1cccc2sc(N3CCCC3)nc12,-30,-3,0.9,.,-6.5*,-8
CC(=O)c1ccc(NC(=O)c2ccc(CN3CCc4ccccc4C3)cc2)cc1,.,.,.,.,.,8
COC(=O)c1c(NC(=O)CSc2n[nH]c(N)n2)sc(C)c1C,-3,1,0.9,4,1.5,-5
COc1ccccc1C(c1nnnn1Cc1ccccc1)N1CCN(C2CCCC2)CC1 (stereo unspecified),.,.,.,5,.,.
CCCOc1cccc(C(=O)Nc2nc(-c3ccc(F)cc3F)cs2)c1,.,.,.,.,.,95*
CCOC(=O)COc1c(C)cc(Br)cc1C,.,.,.,.,.,7
COc1ccc(CC(=O)O/N=C(\N)Cc2ccc(Cl)cc2Cl)cc1OC,.,.,.,.,.,3
CCOC(=O)c1ccc(NC(=S)NC(NC(=O)Cc2ccccc2)C(Cl)(Cl)Cl)cc1 (stereo unspecified),.,.,.,.,.,104*
O=C(Nc1ccc(N2CCOCC2)cc1)c1cnsn1,-1,5,1,5,-6.8*,-7
COc1cccc(NC2=NC3(CCCCC3)N=C(N)N2)c1,4,3,1,2,-2.7*,4
O=C(CN1C(=O)/C(=C\c2ccccc2F)SC1=S)Nc1ccccc1C(=O)O,.,.,.,.,.,-2
CCOc1ccc(C(=O)Nc2ccc(-c3nc4ccccc4o3)c(O)c2)cc1[N+](=O)[O-],.,.,.,.,.,104*
O=C(COc1ccc(Cl)cc1Cl)Nc1ccc2c(c1)OCO2,.,.,.,.,.,9
CCOc1cc(NC(=O)c2ccco2)c(OCC)cc1NC(=O)c1cc(OC)c(OC)c(OC)c1,13,5,0.9,7,-5*,8
c1ccc(-c2n[nH]c3ccccc23)cc1,5,4,0.3,4,1.4,6
COC(=O)C1=C(C)Nc2nc(-c3ccccc3)nn2C1c1ccc(C)o1 (stereo unspecified),3,0,0.9,-2,-7.3*,6
CC1(C)Oc2ccc3ccc(=O)oc3c2C(N2CCCCC2)C1O (stereo unspecified),4,20*,0.9,8,0.039,0
O=C(O)c1cccc2c1NC(c1ccc([N+](=O)[O-])cc1)C1CC=CC21 (stereo unspecified),.,.,.,.,.,103*
CCOC(=O)c1c(NC(=O)c2ccccc2OCC)sc2c1CCCC2,.,.,.,.,.,11
COc1ccc(N2C(=O)/C(=C\c3cccc(OC)c3O)SC2=S)cc1,.,.,.,.,.,-5
CC(C)Sc1nc2c(c(=O)[nH]c(=O)n2C)n1Cc1ccc(Cl)cc1,7,-15,0.9,1,23*,9
C=CCN1C(=O)/C(=C\c2ccc(I)o2)C(=O)NC1=S,.,.,.,.,.,13
Cc1cc(C)n(CCc2nc3c4ccccc4nc(SCc4ccc(C#N)cc4)n3n2)n1,6,26*,0.9,4,0.17,-1
